# Bst PK mod = alters activity of Bacillus stearothermophilus pyruvate kinase | 51,000 compounds, 1.2% hits | Potency, µM | purified pyruvate kinase, luminescence ATP production; ribose 5-phosphate activator present at AC10; in the data active = potency below about 11 µM; inconclusive = mostly about 12 µM to 25 µM;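 the screen sought inhibitors and activators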;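 note: scaled between full activation by ribose 5 phosphate and full inhibition by luteolin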
# HADH2 inhib = blocks human hydroxyacyl-CoA dehydrogenase type II | Q99714 | recombinant HADH2, NADH fluorescence, beta-hydroxybutyryl-CoA | Potency, µM (series often up to 57.1 µM), for the others: top-dose activity change, negative = inhibition, hits mostly inhibitors | 73,000 compounds, 3.4% hits | AID 886; note: nearly all actives have a fitted effect of over 60% in size
#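 Buffer 100 mM Tris-HCl pH 9.0/0.01% Tween-20; HADH2 20 nM; NAD+ 1 mM; beta-hydroxybutyryl-CoA 90 uM (all final). 15 min cpd preincubation, RT.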
# 15-hLO inh = inhibitors of human 15-lipoxygenase (ALOX15). purified 15hLO-1, xylenol orange hydroperoxide absorbance. Potency, µM (titrated, usually from 57.1 µM), inactives show at the top dose activity change, negative = inhibition, most hits filed as inhibitors. 74,000 compounds, 1.4% hits. AID 887; note: nearly all actives have a fitted effect of over 55% in size
# Target sequence (P16050 whole entry, looked up): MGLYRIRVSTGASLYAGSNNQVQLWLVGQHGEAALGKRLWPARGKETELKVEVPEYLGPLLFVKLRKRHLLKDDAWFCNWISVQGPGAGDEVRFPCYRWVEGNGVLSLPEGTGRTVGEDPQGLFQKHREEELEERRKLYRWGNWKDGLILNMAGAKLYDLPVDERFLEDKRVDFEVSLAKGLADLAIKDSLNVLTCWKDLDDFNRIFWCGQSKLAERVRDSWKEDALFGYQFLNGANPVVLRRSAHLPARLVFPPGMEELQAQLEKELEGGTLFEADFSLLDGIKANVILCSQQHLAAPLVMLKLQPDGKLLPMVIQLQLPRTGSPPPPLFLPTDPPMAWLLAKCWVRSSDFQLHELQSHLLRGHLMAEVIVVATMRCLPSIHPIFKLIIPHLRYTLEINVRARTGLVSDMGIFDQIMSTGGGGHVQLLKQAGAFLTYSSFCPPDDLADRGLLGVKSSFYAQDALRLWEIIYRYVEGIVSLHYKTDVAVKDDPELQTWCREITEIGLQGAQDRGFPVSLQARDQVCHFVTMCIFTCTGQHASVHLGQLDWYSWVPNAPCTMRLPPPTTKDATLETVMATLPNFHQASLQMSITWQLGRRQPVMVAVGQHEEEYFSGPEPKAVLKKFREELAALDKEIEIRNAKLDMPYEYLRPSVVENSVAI
#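 Hydroperoxide formed from arachidonic acid (50 uM) by purified human 15hLO-1 (40 nM) oxidizes ferrous iron, and the ferric-xylenol orange complex is read at 573 versus 405 nm. Compounds were preincubated 15 min; reaction ran 6 min at room temperature.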
# HSD17B inhib = blocks hydroxysteroid 17-beta dehydrogenase activity | Q99714 | recombinant HSD17B10, NADH fluorescence kinetic | Potency, µM (top dose mostly 57.1 µM), without a hit: at the highest dose activity change, negative = inhibition, hits mostly inhibitors | 75,000 compounds, 7.6% hits | AID 893;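 note: the protocol describes HADH2 (HSD17B10) and not the HSD17B4 of the title; nearly all actives have a fitted effect of over 70% in size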
#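 Activity followed as NADH fluorescence increase (ex 360, em 450 nm) every 30 seconds for 4 min, using final 90 uM beta-hydroxybutyryl CoA and 1 mM NAD+. Recombinant His-tagged enzyme, 20 nM, pH 9.0 Tris buffer, 15 min compound preincubation.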
# ERK AVP inh = inhibitors of vasopressin-stimulated ERK signaling pathway | Potency, µM (titrated, usually from 57.5 µM), for inactives: at the highest dose activity, negative = inhibition, hits mostly inhibitors | HEK293-V1b, vasopressin-stimulated pERK AlphaScreen | AID 995 | 72,000 compounds, 0.99% hits; note: nearly all actives have a fitted effect of over 55% in size
#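 V1b-HEK293 cells; cpd 30 min 37C; 25 nM vasopressin 5 min; lyse 10 min; AlphaScreen beads 5 hr RT. Normalized to DMSO basal and 25 nM vasopressin; AC50 by Hill fit.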
# FLuc inh = blocks Photinus pyralis firefly luciferase activity. 72,000 compounds, 2.2% hits. AID 411. Potency, µM (highest dose often 57.1 µM), for the others: at the highest dose activity change, negative = inhibition, actives largely listed as inhibitors. purified firefly luciferase, luminescence, 8 min. P08659; note: nearly all actives have a fitted effect of over 40% in size
#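 Substrate buffer containing 10 uM ATP (pH 7.2 imidazole, Mg2+, KCl, detergent, BSA) is dispensed, compound pinned in, then luciferase/luciferin detector mix added. After 8 min at ambient temperature, light output is measured.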
# * marks the source's active call; other numbers are inactive results; i = inactive; ? = inconclusive; . = no result given; ! = not active in a repeat; [ ] = remark or other dose. Compounds with a hit are over-represented: about 11% of the library has one in this group of screens. Unless noted, calls come from the whole dose curve; as a rule, active = well fitted curve in the direction sought with a large enough effect; inconclusive = small, poorly fitted or top-dose-only effect, or another doubt; inactive = no such curve, though single readings can be large; an effect the other way counts as inactive or inconclusive. Unless noted, % is set by controls: 0 for no effect and ±100 for the full control effect; potency is the fitted concentration of half-maximal effect.
SMILES,Bst PK mod,HADH2 inhib,15-hLO inh,HSD17B inhib,ERK AVP inh,FLuc inh
O=C(O)c1cc(O)c(O)c(O)c1,.,0.05µM*,-15%,20µM*,?,.
c1ccc([C@H]2CNCc3ccccc32)cc1,.,-4%,6%[25.6 µM],-13%,4%,0%
O=c1c2ccccc2nc(N2CCCC2)n1-c1ccc(Cl)cc1,>57,-4%,-5%,25µM*,?,0%
C=C(Cl)Cl,.,2%,-3%,3%,27%,.
CC(C)c1nc2oc3c(NCc4ccccn4)ncnc3c2c2c1COC(C)(C)C2,>57,22%,17%,1µM*,-17%,1%
CCOC(=O)CC(SP(=S)(OC)OC)C(=O)OCC (centres undefined),.,?,?,32µM*,-18%,.
O=C(c1cc2ccccc2oc1=O)N1CCC2(CC1)OCCO2,>57,-20%,-3%,-5%,-4%,5%
O=C(O)c1cccc(Cl)c1,.,-5%,-4%,8%,-14%,.
Nc1c(C(=O)OC2CCCCC2)c2nc3ccccc3nc2n1CC1CCCO1 (centres undefined),.,13µM*,-27%,25µM*,23%,-17%
C[C@@](Br)(C(=O)O)[C@H](Br)C(=O)O,.,-2%[11.4 µM],-4%[11.4 µM],-1%[11.4 µM],7%[11.5 µM],1%[11.4 µM]
CCCCCCCC(=O)Cl,.,-5%,-26%,0%,9%,.
COc1ccc2c3c([nH]c2c1)C(C)=NCC3,.,40µM*!,7%[25.6 µM],32µM*,13%,2%[11.4 µM]
C=CCN1CC[C@@]23CCCC[C@@H]2[C@@H]1Cc1ccc(O)cc13,.,-6%,7%,3%,21%,0%
CNCCc1ccc(O)c(O)c1,.,1.3µM*,?,25µM*,?,-3%
CN1C[C@H](CO)C=C2c3cccc4[nH]cc(c34)C[C@H]21,.,16µM*,.,.,.,-1%[11.4 µM]
Oc1cc2c(cc1O)[C@H]1c3ccccc3CN[C@@H]1CC2,.,0.63µM*,?,3.2µM*,?,-28%
ClC(Cl)=C(Cl)Cl,.,2%,2%,6%,3%,.
O=[As](O)(O)c1ccc(N=Nc2ccc([As](=O)(O)O)cc2)cc1,.,-1%[11.4 µM],3%[11.4 µM],6%[11.4 µM],23%[11.5 µM],3%[11.4 µM]
Cc1cc(OCC(=O)NC2CCS(=O)(=O)C2)c2c3c(c(=O)oc2c1)CCC3 (centres undefined),.,32µM*,12%,16µM*,-15%,0%
NC(=O)CN1C[C@@H](O)CC1=O,.,11%,7%,2%,4%,1%
O=C1C[C@@H]2OCC=C3CN4CC[C@]56c7ccccc7N1[C@H]5[C@@H]2[C@H]3C[C@@H]46,.,7%,.,.,.,2%[11.4 µM]
COC(=O)C(C)Oc1cc(C)cc2oc(=O)c3c(c12)CCCC3 (centres undefined),>57,-11%,-8%,25µM*,-9%,-1%
CN1C[C@@H](C(=O)N[C@@]2(C)O[C@]3(O)C4CCCN4C(=O)[C@@H](Cc4ccccc4)N3C2=O)C=C2c3cccc4[nH]cc(c34)C[C@@H]21 (some centres undefined),.,.,-1%[25.6 µM],?,?,.
Oc1ccccc1O,.,2.5µM*,16µM*,?,-22%,0%
c1nc(N2CC2)c2cnn([C@@H]3CCCCO3)c2n1,.,2%[11.4 µM],1%[11.4 µM],-1%[11.4 µM],-6%[11.5 µM],1%[11.4 µM]
SMILES,Bst PK mod,HADH2 inhib,15-hLO inh,HSD17B inhib,ERK AVP inh,FLuc inh
Cc1cc(Cc2cc(C)c(N)cc2N)c(N)cc1N,.,-9%[11.4 µM],?,?,-14%[11.5 µM],1%[11.4 µM]
O=C(O)c1cc[c]([Hg][Cl])cc1,.,6.3µM*,1.6µM*,0.32µM*,19%,16µM*
CCNC(C)(C)[C@@H](SS)c1ccc(Br)cc1,.,?,-12%[11.4 µM],-14%[11.4 µM],3%[11.5 µM],2%[11.4 µM]
CC[C@H](CO)NC(=O)[C@H]1C=C2c3cccc4[nH]cc(c34)C[C@H]2N(C)C1,.,32µM*,.,.,.,0%[11.4 µM]
Cc1c(C(=O)N2CCC3(CC2)OCCO3)oc2ccccc12,.,4%,1%,7%,-3%,-1%
O=C(O)[C@@H]1[C@H](C(=O)O)[C@]2(Cl)C(Cl)=C(Cl)[C@@]1(Cl)C2(Cl)Cl,.,-20%[11.4 µM],2.5µM*,?,?,0%[11.4 µM]
C=CCn1c(O)c(C(C)=Nc2ccc(N(CC)CC)cc2)c(=O)[nH]c1=O,>57,-24%,-19%,-6%,-20%,0%
C/C=C1\C[C@H](C)[C@](O)(CO)C(=O)OCC2=CCN3CC[C@@H](OC1=O)[C@@H]23,.,-21%,.,.,.,1%[11.4 µM]
NCCc1c[nH]c2ccc(OC(=O)C(=O)O)cc12,.,-1%[11.4 µM],5%[11.4 µM],0%[11.4 µM],1%[11.5 µM],-1%[11.4 µM]
CC(C)C[C@H](NP(=O)(O)O[C@@H]1O[C@@H](C)[C@@H](O)[C@@H](O)[C@H]1O)C(=O)N[C@@H](Cc1c[nH]c2ccccc12)C(=O)O,.,9%,8%,4%,-12%,0%
COc1cc(-c2ccc(=O)[nH]n2)ccc1OC(F)F,.,8%,-15%[25.6 µM],-8%,?,2%
Cn1cc(C(=O)N2CCC3(CC2)OCCO3)c2c3ccccc3n(C)c2c1=O,>57,?,3%,32µM*,-32%,2%
O=C(OCC#CCSc1nnc(-c2ccccc2)o1)c1ccco1,>57,-3%,25µM*,-2%,1%,2%
CCCCC/C=C\C/C=C\C/C=C\C/C=C\CCCC(=O)O,.,.,0.32µM*,2µM*,3%,.
CCC1=C(C[C@H]2NCCc3cc(OC)c(OC)cc32)C[C@H]2c3ccccc3CCN2C1,.,16%[11.4 µM],11%[11.4 µM],6%[11.4 µM],-18%[11.5 µM],0%[11.4 µM]
Oc1cc2c(cc1O)[C@H]1c3ccccc3CN[C@H]1CC2,.,0.063µM*,1%[25.6 µM],1µM*,?,-4%
C=CCn1c(O)c(C(C)=Nc2ccc(N(C)C)cc2)c(=O)[nH]c1=O,>57,-15%,-20%,-13%,13µM*,2%
Oc1ccc(Cl)cc1Cc1ccccc1,.,?,?,-20%,34%,.
Cc1cc(OCc2nn[nH]n2)c2c3c(c(=O)oc2c1)CCC3,.,10µM*,8%,32µM*,0%,2%
CN1CCC[C@@H]1c1cccnc1.O=C(O)c1ccccc1O.O=C([OH2+])c1ccccc1O.O=C([OH2+])c1ccccc1O.[Mn],.,-16%[11.4 µM],-2%[11.4 µM],?,-19%[11.5 µM],1%[11.4 µM]
Cc1nc2cnc(N3CCNCC3)nc2n(C)c1=O,.,-13%,4%,25µM*,-9%,1%[11.4 µM]
Cc1nc2cc(-c3cccc(F)c3)nn2c(C)c1CCC(=O)N1CCC2(CC1)OCCO2,>57,-6%,-2%,32µM*,-1%,0%

# Assay outcomes: PubChem, National Center for Advancing Translational Sciences (NCATS)
